According to PubChem BioAssay (NCATS):
Inconclusive results are not listed. Calls of active or inactive are those of the source. The call rests on the fitted dose curve; in most records, active means well fitted curve in the direction sought with a large enough effect; inconclusive means small, poorly fitted or top-dose-only effect, or another doubt; inactive means no such curve, though single readings can be large; an effect the other way counts as inactive or inconclusive.

Key:
[1] = tested on: Zika virus NS2B-NS3 protease (linked construct); test: Primary screen NINDS Rhodamine qHTS for Zika virus inhibitors (AID 1347160); further: nearly all actives have a fitted effect of over 55% in size
Outline: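 Percent inhibition, normalized to uninhibited and enzyme-free controls, is fitted to a 4-parameter Hill equation. Fluorescence change comes from a 15-min cleavage of 1.5 microM bis-peptide Rhodamine110 substrate by 25 nM linked NS2B-NS3 at room temperature.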

[2] = HPAF-II Cancer Cell Toxicity qHTS against the NCATS CANVASS Library (AID 1347346); further: series mostly up to about 38 µM; nearly all actives have a fitted effect of over 55% in size
Outline: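 Luminescence from CellTiter-Glo, added after 72 h compound exposure and a 15 min room-temperature incubation, served as the viability readout. HPAF-II cells (1000/well) received an 11-point concentration series.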

[3] = UWB1.289 Cancer Cell Toxicity qHTS against the NCATS CANVASS Library (AID 1347347); further: series mostly up to about 38 µM; nearly all actives have a fitted effect of over 60% in size
Outline: (§1)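 1000 cells/well seeded and rested 4 h at 37 °C before pin transfer of compounds in an 11-pnt series. Exposure 72 h at 37 °C/5% CO2; viability by CellTiter-Glo luminescence after 15 min at room temperature.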

[4] = OV-SAHO Cancer Cell Toxicity qHTS against the NCATS CANVASS Library (AID 1347348); further: series mostly up to about 38 µM; nearly all actives have a fitted effect of over 55% in size
Outline: as §1

[5] = SW1088 Cancer Cell Toxicity qHTS against the NCATS CANVASS Library (AID 1347350); further: nearly all actives have a fitted effect of over 75% in size
Outline: as §1

[6] = U-118MG Cancer Cell Toxicity qHTS against the NCATS CANVASS Library (AID 1347351); further: series mostly up to about 38 µM
Outline: as §1

[7] = COV-362 Cancer Cell Toxicity qHTS against the NCATS CANVASS Library (AID 1347352); further: series mostly up to about 38 µM
Outline: (§2)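 Luminescent ATP read-out (CellTiter-Glo, 15min at room temperature) measures survival after cells face an 11-point compound series for 72 hours at 37 degrees C/5% CO2.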

[8] = A2780 Cisplatin Sensitive Ovarian Cancer Cell Toxicity qHTS against the NCATS CANVASS Library (AID 1347353); further: nearly all actives have a fitted effect of over 60% in size
Outline: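 Luminescent ATP content (ATPLite, 10 min at room temperature) served as the read-out after cells had been exposed to compounds for 72 hours at 37 °C. Dosing followed an 11-point concentration series.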

[9] = UWB1.289-WTBRCA1 Cancer Cell Toxicity qHTS against the NCATS CANVASS Library (AID 1347354)
Outline: as §2

[10] = HEK-293 Cancer Cell Toxicity qHTS against the NCATS CANVASS Library (AID 1347355); further: series mostly up to about 46 µM; nearly all actives have a fitted effect of over 65% in size
Outline: as §2

[11] = HPAF-II 24hr Apoptosis Induction qHTS against the NCATS CANVASS Library (AID 1347356)
Outline: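 Luminescent caspase-3/7 signal (DEVD substrate, Caspase-Glo) served as read-out, taken 15 min after reagent addition to HPAF-II cells exposed 24 h to compounds.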

[12] = HEK293 18hr Apoptosis Induction qHTS against the NCATS CANVASS Library (AID 1347357)
Outline: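 HEK293 cells (500 per well, DMEM with 10% FBS) were treated with natural products, incubated 18 hours at 37 degrees C, then caspase-3/7 activity was read by Caspase-Glo luminescence after 15 min at room temperature.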

[13] = HPAF-II 12hr Apoptosis Induction qHTS against the NCATS CANVASS Library (AID 1347358)
Outline: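 500 HPAF-II cells/well; cmpds 11-pt; 12 hr, 37 degrees C/5% CO2; Caspase-Glo 3/7 added, 15 min RT dark; luminescence read. Doxorubicin titration as control.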

[14] = HEK293 24hr Apoptosis Induction qHTS against the NCATS CANVASS Library (AID 1347359)
Outline: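 HEK293 cells, 500 per well, exposed to an 11-point compound series for 24 hours at 37 degrees C. Caspase 3/7 activity read by Caspase-Glo luminescence (DEVD substrate) after 15 min at room temperature.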

[15] = HPAF-II 18hr Apoptosis Induction qHTS against the NCATS CANVASS Library (AID 1347360)
Outline: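 HPAF-II cells (500/well, DMEM + 10% FBS) were exposed to compounds for 18 hours at 37 degrees C. Caspase-3/7 activity was then read by Caspase-Glo 3/7 luminescence after 15 min at room temperature.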

[16] = HEK293 12hr Apoptosis Induction qHTS against the NCATS CANVASS Library (AID 1347361)
Outline: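 Read-out: Caspase-Glo 3/7 luminescence (DEVD substrate), 15 min RT. Preceded by 12 h compound exposure of HEK293, 500 cells/well, 11-pt qHTS titration; doxorubicin titration as control.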

[17] = tested on: NAD(P)H diaphorase (Clostridium kluyveri); test: Diaphorse counterscreen qHTS: Assay Interference Panel against the NCATS CANVASS Library (AID 1347362)
Outline: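 Clostridium kluyveri diaphorase in PBS + 0.01% Tween-20 preincubated 15 min with compounds. Resazurin and NADH then added for 5 min at room temperature in the dark; resorufin fluorescence read (ex 525, em 598).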

[18] = biological target: Luciferin 4-monooxygenase (Photinus pyralis) (UniProt P08659); test: Firefly luciferase counterscreen qHTS: Assay Interference Panel against the NCATS CANVASS Library (AID 1347363); further: series mostly up to about 57 µM
Outline: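 Purified P. pyralis luciferase (0.04 ug/mL, 4x reagent) added to Tris-acetate buffer with 0.013 mM D-luciferin, 0.013 mM ATP and 13.3 mM Mg-acetate; compounds preincubated 15 min, then luminescence read after 5 min, RT.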

[19] = KB-8-5-11 Cancer Cell Toxicity qHTS against the NCATS CANVASS Library (AID 1347364); further: nearly all actives have a fitted effect of over 75% in size
Outline: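 Plate 500 KB-8-5-11 cells per well in DMEM + 10% FBS, add compounds by pin transfer, incubate 72 hr at 37C. Add CellTiter-Glo, wait 10 minutes at room temperature, read luminescence.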

[20] = SDT Cancer Cell Toxicity qHTS against the NCATS CANVASS Library (AID 1347365);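 further: SDT canine glioma cells 500 per well in 1536 well plates; series mostly up to about 46 µM; nearly all actives have a fitted effect of over 60% in size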
Outline: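 qHTS, SDT dog glioma line, 500 cells/well; cpds 11 pts; 72 hr, 37C, 5% CO2; CellTiterGlo ATP luminescence.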

[21] = KB-3-1 Cancer Cell Toxicity qHTS against the NCATS CANVASS Library (AID 1347366); further: series mostly up to about 46 µM; nearly all actives have a fitted effect of over 75% in size
Outline: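 KB-3-1 cells (500 cells/well) in DMEM + 10% FBS were treated with compounds for 72 hr at 37C, 5% CO2. Viability was read as CellTiter-Glo luminescence after 10 minutes at room temperature.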

[22] = G06 Cancer Cell Toxicity qHTS against the NCATS CANVASS Library (AID 1347368); further: series mostly up to about 46 µM; nearly all actives have a fitted effect of over 60% in size
Outline: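 Dog G06 glioma line, 500 cells/well; cpds pin-transferred, 11-pt; 72 hr, 37C/5% CO2; CellTiterGlo luminescence (ATP) endpoint.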

Measured: Potency

Luciferin 4-monooxygenase (Photinus pyralis), sequence (P08659 whole entry, looked up): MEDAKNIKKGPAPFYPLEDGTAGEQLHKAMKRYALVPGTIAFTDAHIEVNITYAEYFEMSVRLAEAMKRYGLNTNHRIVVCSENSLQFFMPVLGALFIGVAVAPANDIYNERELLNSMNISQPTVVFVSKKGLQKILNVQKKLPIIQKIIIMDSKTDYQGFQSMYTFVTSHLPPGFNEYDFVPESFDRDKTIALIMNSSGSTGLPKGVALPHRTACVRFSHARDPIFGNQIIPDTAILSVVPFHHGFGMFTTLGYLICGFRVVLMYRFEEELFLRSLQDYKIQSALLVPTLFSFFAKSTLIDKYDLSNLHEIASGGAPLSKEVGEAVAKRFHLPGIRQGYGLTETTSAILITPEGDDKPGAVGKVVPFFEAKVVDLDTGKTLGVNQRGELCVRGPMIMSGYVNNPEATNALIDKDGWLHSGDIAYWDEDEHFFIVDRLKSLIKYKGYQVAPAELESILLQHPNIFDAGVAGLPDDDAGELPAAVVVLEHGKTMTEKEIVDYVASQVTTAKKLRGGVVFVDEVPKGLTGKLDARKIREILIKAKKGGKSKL

CCC1=C2CCCN3C(=O)O[C@H]([C@H]1OC(C)=O)[C@H]23
inactive: all assays above
